Assay results published in PubChem BioAssay (EPA / NIEHS).
Records with an inconclusive call do not appear. Activity calls are given as the source filed them. Rule for the calls, unless noted: active = hit-call score of the fitted dose curve at least 0.9, where 1 is the maximum; inactive = score below 0.9.

Assays:
[1] = read-out: Human Leukocyte Antigen - DR isotype (HLADR), HLA-DRA (gene 3122); assay: BSK_3C_HLADR: BioMAP Diversity Plus: 3C Assay for Human Leukocyte Antigen - DR isotype (HLADR) Biomarker Activity (AID 2283019); conditions: primary human endothelial cells (HUVEC); actives raise or lower the signal
Summary of the method: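 HUVEC monoculture, HLA-DR measured by ELISA 24 h after chemical dosing. Fitted bidirectionally against DMSO baseline; parallel SRB staining assessed cytotoxicity, with 3C proliferation read by SRB at 48 h.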

[2] = read-out: Interleukin-8 (IL8), CXCL8 (gene 3576); assay: BSK_3C_IL8: BioMAP Diversity Plus: 3C Assay for Interleukin-8 (IL8) Biomarker Activity (AID 2283020); conditions: primary human endothelial cells (HUVEC); actives raise or lower the signal
Summary of the method: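 Primary human umbilical vein endothelial cells (3C system) were exposed to test chemical for 24 h, then IL-8 was quantified by ELISA. Responses were fitted bidirectionally against DMSO vehicle as baseline.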

[3] = read-out: Monokine induced gamma interferon (MIG), CXCL9 (gene 4283); assay: BSK_3C_MIG: BioMAP Diversity Plus: 3C Assay for Monokine induced gamma interferon (MIG) Biomarker Activity (AID 2283021); conditions: primary human endothelial cells (HUVEC); actives raise or lower the signal
Summary of the method: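 Primary human umbilical vein endothelial cells in the 3C system were exposed to chemical for 24 h, after which MIG was quantified by ELISA. Activity was fitted bidirectionally against DMSO as negative control and baseline.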

[4] = BSK_3C_SRB: Viability Assessment in the BioMAP Diversity Plus: 3C Assay (AID 2283023); conditions: primary human endothelial cells (HUVEC);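 note: fitted both ways against DMSO so a hit may be signal rise or drop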
Summary of the method: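 Human umbilical vein endothelial cells in the 3C system, treated 24 h. Total protein measured by 0.1% sulforhodamine B staining after 10% TCA fixation, read at 560 nm; bidirectional fit versus DMSO.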

[5] = read-out: Matrix Metallopeptidase 1 (MMP1), MMP1 (gene 4312); assay: BSK_BE3C_MMP1: BioMAP Diversity Plus: BE3C Assay for Matrix Metallopeptidase 1 (MMP1) Biomarker Activity (AID 2283024); conditions: primary human bronchial epithelial cells; actives raise or lower the signal
Summary of the method: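 Primary human bronchial epithelial cells were dosed with test chemicals, and MMP1 levels were measured by ELISA 24 h later. Data were fitted bidirectionally against DMSO as the negative control and activity baseline.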

[6] = BSK_3C_Vis: BioMAP Diversity Plus: 3C Assay for Morphology Visualization (AID 2283025); conditions: primary human endothelial cells (HUVEC);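 note: fitted both ways so gain or loss versus DMSO counts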
Summary of the method: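 Human umbilical vein endothelial cells in the 3C system were imaged by light microscopy 24 h after chemical dosing to record cell morphology. Activity was fitted bidirectionally against DMSO as negative control and baseline; the endpoint serves as a background control.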

[7] = BSK_4H_SRB: Viability Assessment in the BioMAP Diversity Plus: 4H Assay (AID 2283027); conditions: primary human endothelial cells (HUVEC);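 note: cells exposed to compound for 24 h before staining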;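 for AC50: curves fitted both ways versus DMSO so AC50 may be loss or gain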
Summary of the method: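 Absorbance at 560 nm of SRB-stained total protein served as the viability read-out in confluent primary human umbilical vein endothelium 24 h after chemical treatment. Curves were fitted bidirectionally against DMSO as negative control.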

[8] = BSK_BE3C_SRB: Viability Assessment in the BioMAP Diversity Plus: BE3C Assay (AID 2283028); conditions: primary human bronchial epithelial cells
Summary of the method: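 Human bronchial epithelial primary cells in confluent culture, 24 h after chemical dosing; total protein by 0.1% SRB staining after 10% TCA fixation, read at 560 nm. Bidirectional fitting versus DMSO baseline.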

[9] = read-out: Urokinase-type plasminogen activator receptor (uPAR), PLAUR (gene 5329); assay: BSK_4H_uPAR: BioMAP Diversity Plus: 4H Assay for Urokinase-type plasminogen activator receptor (uPAR) Biomarker Activity (AID 2283030); conditions: primary human endothelial cells (HUVEC); actives raise or lower the signal
Summary of the method: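 Human umbilical vein endothelial cells in the 4H system, 24 h after chemical dosing. Cell-surface uPAR measured by ELISA, fitted in both directions versus DMSO; cytotoxicity checked by SRB total protein in parallel cultures.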

[10] = read-out: Vascular endothelial growth factor receptor 2 (Homo sapiens) (UniProt P35968); assay: BSK_4H_VEGFRII: BioMAP Diversity Plus: 4H Assay for Vascular endothelial growth factor receptor 2 (VEGFR2) Biomarker Activity (AID 2283031); conditions: primary human endothelial cells (HUVEC); actives raise or lower the signal
Summary of the method: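 Primary human umbilical vein endothelial cells (4H system), 24 h exposure; cell-surface VEGFR2 measured by ELISA. Bidirectional fitting versus DMSO; cytotoxicity checked in parallel by SRB total-protein staining.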

[11] = read-out: Human Leukocyte Antigen - DR isotype (HLADR), HLA-DRA (gene 3122); assay: BSK_BE3C_HLADR: BioMAP Diversity Plus: BE3C Assay for Human Leukocyte Antigen - DR isotype (HLADR) Biomarker Activity (AID 2283032); conditions: primary human bronchial epithelial cells; actives raise or lower the signal
Summary of the method: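 Human primary bronchial epithelial cells in the BE3C system were exposed to chemicals for 24 h, after which HLA-DR levels were quantified by ELISA. Activity was fitted bidirectionally, gain or loss of signal, against DMSO as negative control and baseline.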

[12] = read-out: Vascular cell adhesion molecule 1 (VCAM1), VCAM1 (gene 7412); assay: BSK_4H_VCAM1: BioMAP Diversity Plus: 4H Assay for Vascular cell adhesion molecule 1 (VCAM1) Biomarker Activity (AID 2283033); conditions: primary human endothelial cells (HUVEC); actives raise or lower the signal
Summary of the method: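 Primary human umbilical vein endothelial cells were exposed to chemicals for 24 h, after which VCAM-1 was quantified by ELISA. Responses were fitted bidirectionally against DMSO as negative control and activity baseline.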

[13] = read-out: Interferon-gamma inducible Protein 10 (IP10), CXCL10 (gene 3627); assay: BSK_BE3C_IP10: BioMAP Diversity Plus: BE3C Assay for Interferon-gamma inducible Protein 10 (IP10) Biomarker Activity (AID 2283034); conditions: primary human bronchial epithelial cells; actives raise or lower the signal
Summary of the method: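 Human primary bronchial epithelial cells were exposed to chemicals for 24 hours, after which IP-10 levels were measured by ELISA. Data were fitted bidirectionally against DMSO, which served as the negative control and activity baseline.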

[14] = read-out: Monokine induced gamma interferon (MIG), CXCL9 (gene 4283); assay: BSK_BE3C_MIG: BioMAP Diversity Plus: BE3C Assay for Monokine induced gamma interferon (MIG) Biomarker Activity (AID 2283035); conditions: primary human bronchial epithelial cells; actives raise or lower the signal;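 note: MIG protein measured by ELISA in BE3C cultures after 24 h of dosing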
Summary of the method: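 MIG level was determined by ELISA after 24 h chemical treatment of primary human bronchial epithelial cells. Values were fitted bidirectionally with DMSO as the negative control and activity baseline.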

[15] = read-out: Transforming growth factor beta 1 (TGFb1), TGFB1 (gene 7040); assay: BSK_BE3C_TGFb1: BioMAP Diversity Plus: BE3C Assay for Transforming growth factor beta 1 (TGFb1) Biomarker Activity (AID 2283036); conditions: primary human bronchial epithelial cells; actives raise or lower the signal
Summary of the method: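 Human primary bronchial epithelial cells (BE3C system) were dosed with chemical and TGF-b1 levels measured by ELISA at 24 h. Activity was fitted bidirectionally relative to DMSO negative control as baseline.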

[16] = read-out: Plasminogen activator inhibitor-1 (PAI1), SERPINE1 (gene 5054); assay: BSK_BE3C_PAI1: BioMAP Diversity Plus: BE3C Assay for Plasminogen activator inhibitor-1 (PAI1) Biomarker Activity (AID 2283037); conditions: primary human bronchial epithelial cells; actives raise or lower the signal
Summary of the method: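 Human primary bronchial epithelial cells were exposed to chemical for 24 h, then PAI-1 was quantified by ELISA. Activity was fitted bidirectionally relative to the DMSO negative control baseline.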

[17] = read-out: urokinase plasminogen activator (uPA), PLAU (gene 5328); assay: BSK_BE3C_uPA: BioMAP Diversity Plus: BE3C Assay for urokinase plasminogen activator (uPA) Biomarker Activity (AID 2283038); conditions: primary human bronchial epithelial cells; actives raise or lower the signal;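 note: uPA protein level quantified by ELISA in cell cultures; uPA read one day after compound addition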
Summary of the method: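 Primary human bronchial epithelial cells, uPA measured by ELISA 24 h after dosing. Bidirectional change relative to DMSO; cytotoxicity checked in parallel cultures by sulforhodamine B total-protein staining.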

[18] = read-out: Pselectin, SELP (gene 6403); assay: BSK_4H_Pselectin: BioMAP Diversity Plus: 4H Assay for Pselectin Biomarker Activity (AID 2283026); conditions: primary human endothelial cells (HUVEC); actives raise or lower the signal
Summary of the method: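 Primary human umbilical vein endothelial cells were exposed to test chemical for 24 h, then cell-surface P-selectin was quantified by ELISA. Activity was fitted bidirectionally against DMSO as negative control and baseline.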

[19] = read-out: Thrombomodulin, THBD (gene 7056); assay: BSK_3C_Thrombomodulin: BioMAP Diversity Plus: 3C Assay for Thrombomodulin Biomarker Activity (AID 2283029); conditions: primary human endothelial cells (HUVEC); actives raise or lower the signal
Summary of the method: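 Primary human umbilical vein endothelial cells (3C system) were exposed to chemical for 24 h, then thrombomodulin levels were measured by ELISA. Activity was fitted bidirectionally against the DMSO negative control as baseline.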

[20] = target: human Vitamin D Receptor (VDR), VDR (gene 7421) (UniProt P11473); assay: ATG_VDR_TRANS: Attagene TRANS-FACTORIAL HepG2 Assay for human Vitamin D Receptor (VDR) (AID 2283022; active = hit-call score of the fitted dose curve at least 0.9, where 1 is the maximum)
Summary of the method: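 HepG2 cells were transiently transfected with GAL4-UAS reporter units and a chimeric VDR-Gal4 construct, then dosed for 24 hours. Reporter mRNA was quantified by RT-PCR, fluorescent labeling, HpaI digestion and capillary electrophoresis; gain of signal analysed vs DMSO.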

Measured: AC50

Sequence of human Vitamin D Receptor (VDR), VDR (gene 7421) (P11473 whole entry, looked up, the tested form may be a part): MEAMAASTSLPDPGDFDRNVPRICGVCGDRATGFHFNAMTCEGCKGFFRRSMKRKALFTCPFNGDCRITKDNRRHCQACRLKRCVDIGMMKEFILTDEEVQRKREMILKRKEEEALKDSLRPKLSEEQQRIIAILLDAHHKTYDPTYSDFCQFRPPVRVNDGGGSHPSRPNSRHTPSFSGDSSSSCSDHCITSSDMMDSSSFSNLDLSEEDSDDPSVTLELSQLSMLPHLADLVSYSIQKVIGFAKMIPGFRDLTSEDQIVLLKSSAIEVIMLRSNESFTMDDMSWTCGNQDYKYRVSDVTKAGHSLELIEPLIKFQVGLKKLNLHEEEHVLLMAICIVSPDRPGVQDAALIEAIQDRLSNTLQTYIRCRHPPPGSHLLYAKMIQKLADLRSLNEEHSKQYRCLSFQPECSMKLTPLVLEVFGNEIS

Cc1ccc(O)cc1C
not listed: [18] | [19] | [20]
inactive: all other assays above

CC(Cl)(Cl)C(=O)O
not listed: [5] | [20]
inactive: all other assays above

CCC(C)(C)c1ccc(O)cc1
not listed: [5] | [8] | [19] | [20]
inactive: all other assays above

Cc1ccc2c(c1N)C(=O)c1ccccc1C2=O
active: [1] 15 µM | [6] 13.6 µM | [11] 5.4 µM
not listed: [4] | [18] | [19] | [20]
inactive: all other assays above

CCCCOCC1CO1 (stereo not drawn)
inactive: [20]

Cc1ccc(N)cc1N
not listed: [4] | [8] | [20]
inactive: all other assays above

CO/N=C(/C(=O)OC)c1ccccc1COc1ccccc1C
inactive: [20]

O=P(OCC(Br)CBr)(OCC(Br)CBr)OCC(Br)CBr (stereo not drawn)
active: [2] 17.4 µM | [4] 10.3 µM | [5] 3.88 µM | [6] 12.4 µM | [7] 1.54 µM | [12] 3.69 µM
not listed: [1] | [8] | [18] | [19] | [20]
inactive: all other assays above

CCOP(=O)(O)C(N)=O
inactive: [20]

CC(C)(C)N(NC(=O)c1ccc(Cl)cc1)C(=O)c1ccccc1
inactive: [20]
